# Compound activity: PubChem, National Center for Advancing Translational Sciences (NCATS)
# HP1b chromo inh – inhibitors of HP1-beta chromodomain binding to methylated histone tails | AID 540317 | P83916 | Potency, µM (series often up to 114 µM), inactives show at the highest dose activity change, negative = inhibition, hits mostly inhibitors | AlphaScreen HP1-beta / biotin-H3K9me3 peptide binding | 390,000 compounds, 0.56% hits; note: nearly all actives have a fitted effect of over 70% in size
#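 HP1-beta protein (50 nM final) preincubated 30 min at room temperature with biotinylated H3(1-18)K9me3 peptide (50 nM) in PBS pH 7.4, 0.01% Tween-20, then compound added for 30 min. AlphaScreen streptavidin donor/nickel chelate acceptor beads (10 ug/mL final), 30 min dark, luminescence read.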
# Sfp inh – inhibitors of Bacillus subtilis Sfp phosphopantetheinyl transferase; Q9F4F7; Potency, µM, inactives show largest response in the series, negative = inhibition, most hits filed as inhibitors; 310,000 compounds, 3.5% hits; Biochemical Sfp PPTase activity, qHTS; AID 1490;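 note: the enzyme is Sfp with the accession as filed and its product quenches rhodamine fluorescence; 0% = enzyme reaction without inhibitor and -100% = no enzyme wells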
#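 Reaction rates are the 30-min fluorescence difference (ex 525, em 598 nm) in wells containing 15 nM Sfp, 5 uM rhodamine-CoA and 12.5 uM BHQ-2-YbbR at pH 7.6 with 10 mM MgCl2.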
# L3MBTL1 inh – inhibitors of human L3MBTL1; Potency, µM (titrated, usually from 57.1 µM), for the others: at the highest dose activity, negative = inhibition, most hits filed as inhibitors; Q9Y468; 230,000 compounds, 0.66% hits; AlphaScreen L3MBTL1–H3K9me1 peptide binding; note: % is set by controls: 0 for no effect and ±100 for the full control effect; nearly all actives have a fitted effect of over 60% in size
#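 Read-out is AlphaScreen signal from streptavidin donor and nickel chelate acceptor beads (10 ug/mL final each) bridging L3MBTL1 (50 nM) and biotinylated K9-monomethylated H3(1-15) peptide (75 nM), after 30 min compound exposure at room temperature.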
# G9a inh – G9a (human) methyltransferase inhibition; 350,000 compounds, 8.8% hits; Potency, µM (top dose mostly 102 µM), for inactives: at the highest dose activity, negative = inhibition, usual class: inhibitors; G9a H3K9 monomethylation, AlphaScreen, 2 h; Q96KQ7; note: % is set by controls: 0 for no effect and ±100 for the full control effect; nearly all actives have a fitted effect of over 75% in size
#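 Compounds were preincubated with 20 nM G9a for 15 min, after which biotinylated H3K9 peptide (500 nM) and SAM (20 uM) started a 2 h room-temperature reaction. Monomethylated product was quantified by antibody-based AlphaScreen chemiluminescence.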
# JMJD2A Tudor – blocks the human JMJD2A Tudor domain. O75164. AlphaScreen JMJD2A-Tudor / H3K4me3 peptide binding. Potency, µM (titrated, usually from 114 µM), without a hit: top-dose activity change, negative = inhibition, actives largely listed as inhibitors. 390,000 compounds, 4.4% hits. AID 504339; note: % is set by controls: 0 for no effect and ±100 for the full control effect; nearly all actives have a fitted effect of over 50% in size
# BAZ2B block – BAZ2B (human) inhibition. 360,000 compounds, 4.4% hits. AID 504333. AlphaScreen BAZ2B-H3K14Ac peptide displacement. Potency, µM (doses to about 114 µM), for inactives: at the top dose activity change, negative = inhibition, most hits filed as inhibitors; note: % is set by controls: 0 for no effect and ±100 for the full control effect; nearly all actives have a fitted effect of over 60% in size
#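 AlphaScreen displacement of biotin-H3(5-23)K14Ac peptide (50 nM final) from BAZ2B (50 nM final) in PBS pH 7.4, 0.01% Tween-20; complex preformed 30 min RT, then compounds (top 110 uM) 30 min RT, beads 20 min dark.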
# * marks the source's active call; other numbers are inactive results; ? = inconclusive; . = no result given; ! = not confirmed by another sample; [ ] = dose if it differs, or a comment. Hits are enriched below; roughly 12% of the tested compounds scored in any of these assays. Calls come from the whole dose curve; as a rule, active = well fitted curve in the direction sought with a large enough effect; inconclusive = small, poorly fitted or top-dose-only effect, or another doubt; inactive = no such curve, though single readings can be large; an effect the other way counts as inactive or inconclusive. Potency is the fitted concentration of half-maximal effect.
SMILES,HP1b chromo inh,Sfp inh,L3MBTL1 inh,G9a inh,JMJD2A Tudor,BAZ2B block
COc1ccc(C)cc1Nc1n[n+](-c2ccccc2)c(-c2ccc(NC(C)=O)cc2)s1,42%,?,-5%,32µM*,-30%,?
Cc1ccc(CNC(=O)[C@]2(C(F)(F)F)C[C@H](CCc3ccccc3)CCCO2)o1,18%,?,.,.,-30%,.
CCN1CCN(c2ccc(S(=O)(=O)N3CCCCC3)cc2NC(=O)COc2ccc(Cl)c(C)c2)CC1,11%,?,.,7%[12.7 µM],?,?
COc1ccc(NC(=O)c2cc(=O)[nH]c3ccccc23)cc1,27%,-9%,.,13%,8%,-6%
CCCNC(=O)c1cnc2sc(N3CCCCCC3)nn2c1=O,44%,.,.,6%[59 µM],-9%,-3%
Nc1ccc(N=Nc2ccccc2)c2cccnc12,16µM*,-22%,.,13µM*,32µM*,7.9µM*
CCOC(=O)c1c(C)oc2c(Cl)cc(NS(=O)(=O)c3ccc(Cl)c(C)c3)cc12,115%,.,.,26%[59 µM],-14%,41%
COc1ccc(CCNC(=O)c2cc3c(=O)[nH]c4ccc(C)cc4c3s2)cc1OC,9%,.,.,0%[59 µM],-18%,-8%
CCOC(=O)c1cccc(NC(=O)Cn2ncc3c(=O)oc4ccccc4c32)c1,23%,.,.,-12%[59 µM],-14%,.
CCCS(=O)(=O)N1CC(=O)N(c2ccc(C)c(Cl)c2)C(C)(C(=O)NC2CCCCCC2)C1 (stereo not drawn),24%,.,.,-2%[59 µM],-6%,3%
O=C(c1ccc(Br)o1)N1CCN(Cc2ccc3c(c2)OCO3)CC1,2%,7%,-11%,-18%,-22%,7%
COc1ccc(S(=O)(=O)N2CCC(C(=O)N[C@@H](C)C(=O)NC3CCCC3)CC2)cc1,3%,2%,.,.,22µM*,3%
CCN(CC)c1nc(C#N)nc(N2CCOCC2)n1,21%[57 µM],.,.,.,-16%[57.1 µM],.
Cc1c(CNC2CCCCC2)c(C(=O)O)c(C)n1Cc1ccccc1F,12%,.,.,-3%[59 µM],-10%,-10%
CCOc1ccc(CN2CCN(Cc3ccc4c(c3)c3ccccc3n4CC)CC2)cc1,?,.,.,4.5µM*,22µM*,10µM*
CC1=CC(=O)C2=C(C)C[C@@H]3OC(=O)[C@@H](C)[C@H]3C=C12,.,1%,.,.,.,.
COc1ccc(N2CCN(C(=O)c3ccc(Cn4c(=S)[nH]c5ccc(N6CCOCC6)cc5c4=O)cc3)CC2)cc1,7%,71µM*,.,?,-27%,-3%
COc1cc(-c2csc(NC3CCCCC3)n2)cc(OC)c1OC,-14%,-11%,.,25µM*,?,?
C[C@H]1c2cccc(O)c2C(O)=C2C(=O)[C@]3(O)C(O)=C(C(N)=O)C(=O)C(N(C)C)[C@@H]3[C@@H](O)C21 (stereo partly drawn),.,.,.,3.2µM*,.,.
Cc1nc2sc(C)c(C)n2c(=O)c1S(=O)(=O)N1CCN(c2ccccc2F)CC1,16%,.,.,2%[59 µM],-16%,-22%
Cc1nc2sccn2c(=O)c1S(=O)(=O)NCc1ccc(F)cc1,41%,.,.,12%[59 µM],11%,1%
NS(=O)(=O)c1ccc(CCNCC(=O)NC2CC2)cc1,?,-1%,6%,50µM*,4.5µM*,?
CCOc1ccc(-c2nc(SCC(=O)NCCOC)c(-c3ccc(OC)c(OC)c3)[nH]2)cc1,-11%,.,.,-23%[59 µM],-29%,?
O=c1c2cccnc2[nH]c(=S)n1Cc1ccccc1,30%,-9%,-1%,-17%,-28%,10%
Nc1c(C(=O)Nc2ccc(Cl)c(C(=O)O)c2)sc2nc3c(cc12)CCCC3,44%,5%,.,45µM*,-2%,-15%
SMILES,HP1b chromo inh,Sfp inh,L3MBTL1 inh,G9a inh,JMJD2A Tudor,BAZ2B block
Fc1ccccc1-n1c(-c2ccc3ccccc3n2)n[nH]c1=S,29%,-27%,1%,-138%[59 µM],-32%,?
COc1ccc(CCC(=O)NCc2ccc3c(c2)CCN3C(=O)c2cccc(C)c2)cc1,24%,.,.,-2%[59 µM],-26%,-16%
O=C(Nc1ccc(C(=O)OCc2cc(=O)n3ccsc3n2)cc1)c1cccc(F)c1,45%,.,.,6%[12.7 µM],-7%,-9%
Cc1ccc(SCCNC(=O)CN(c2ccccc2)S(=O)(=O)N(C)C)cc1,29%,.,.,6%[59 µM],8%,1%
CC1CCN(c2oc(-c3cccs3)nc2S(=O)(=O)c2ccc(Cl)cc2)CC1,?,.,.,7.9µM*,?,?
CC(C)c1ccccc1OCCCN1CCCC1,?,-3%,?,40µM*,32µM*,?
COc1ccccc1/C=C1/SC(=S)N(C(C)C(=O)NC2C=CS(=O)(=O)C2)C1=O (stereo not drawn),37%,-7%,.,45µM*,6%,-28%
CCCCNc1ccc(S(=O)(=O)c2cccc([N+](=O)[O-])c2)cc1[N+](=O)[O-],38%,1%,-15%,7.9µM*,-3%,?
Cc1ccc(N2C(=O)[C@@H]3[C@H](C2=O)[C@H]2C=C(C(=O)c4ccccc4)C=CN2[C@@H]3C(=O)c2ccc(Cl)cc2)cc1,37%,-14%,-7%,2.2µM*,-26%,-8%
Cc1cc(NC(c2ccc(Cl)cc2)c2ccc3cccnc3c2O)no1 (stereo not drawn),23%,6%,.,23%[59 µM],?,45µM*
CC(C)c1ccc(C2C(C#N)=C(N)N3C(=C2C#N)Sc2ccccc23)cc1 (stereo not drawn),.,-18%,2%,35µM*,.,-10%[57.1 µM]
CCOc1ccc2oc(=O)cc(CN3CCN(c4ccc(OC)cc4)CC3)c2c1,-3%,.,.,-12%[59 µM],?,-27%
Cc1cc(C)c(S(=O)(=O)c2ccccc2)c(OC(=O)c2ccc(Cl)cc2Cl)n1,103%,6%,.,19%,-22%,56µM*
O=C1C=CC(=O)c2c(O)c(CO)c(CO)c(O)c21,3.2µM*,.,.,.,2.2µM*,.
CCOC(=O)COn1c(-c2cccc(Cl)c2)nc2ccc([N+](=O)[O-])cc21,45%,-1%,4%,50µM*,-8%,-4%
Cc1cccc2sc(N(Cc3cccnc3)C(=O)c3cccs3)nc12,71%,.,.,0%[59 µM],5%,10%
